Experimental data published in article PMC7862700, “An all-to-all approach to the identification of sequence-specific readers for epigenetic DNA modifications on cytosine”.

What was measured:
Assay in all cases: DAPPL (digital affinity profiling via proximity ligation, sequencing); 10 mM Tris-HCl pH 7.5, 50 mM NaCl, 1 mM DTT, 4% glycerol, room temperature, 30 min; GST-TFs on glutathione beads, 16-mer random dsDNA library, 0.1% formaldehyde crosslink after washing; high values mean tight binding
Details in all cases: protein: recombinant; tags: N-terminal GST; dsDNA, one strand shown
ERF = biological target: T1, ERF (Homo sapiens, UniProt P50548 1-548)
T1 sequence: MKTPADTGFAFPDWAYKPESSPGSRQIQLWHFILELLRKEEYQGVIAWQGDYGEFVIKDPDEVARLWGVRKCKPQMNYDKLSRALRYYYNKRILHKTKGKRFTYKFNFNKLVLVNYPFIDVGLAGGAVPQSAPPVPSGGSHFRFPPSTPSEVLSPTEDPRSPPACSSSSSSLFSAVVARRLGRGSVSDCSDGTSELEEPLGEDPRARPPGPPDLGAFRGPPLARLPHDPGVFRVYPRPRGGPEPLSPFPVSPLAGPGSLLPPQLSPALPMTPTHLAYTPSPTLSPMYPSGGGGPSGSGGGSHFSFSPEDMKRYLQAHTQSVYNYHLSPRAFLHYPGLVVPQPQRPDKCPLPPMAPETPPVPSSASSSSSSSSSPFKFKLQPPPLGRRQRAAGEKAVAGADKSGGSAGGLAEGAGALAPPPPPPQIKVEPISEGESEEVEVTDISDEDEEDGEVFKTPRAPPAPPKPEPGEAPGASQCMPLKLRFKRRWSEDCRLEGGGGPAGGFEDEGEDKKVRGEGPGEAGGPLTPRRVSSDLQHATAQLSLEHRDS
Summary of the method: (§1)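 Binding signal is defined as a hexamer's read frequency for one factor over its frequency for the tag-only sample. To obtain reads, GST-fused human transcription factors were expressed in yeast, captured on glutathione beads, barcoded with DNA and pooled with that sample. Pools met 200 nmole of a 16-mer random double-stranded DNA library in Tris/NaCl/DTT/glycerol buffer for 30 min at room temperature before washing, 0.1% formaldehyde crosslinking, proximity ligation (BsaI/T4 ligase, 1 h, 37 °C), PCR and Illumina NextSeq500 sequencing.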

ETV3L = biological target: T2, ETV3L (Homo sapiens, UniProt Q6ZN32 1-361)
T2 sequence: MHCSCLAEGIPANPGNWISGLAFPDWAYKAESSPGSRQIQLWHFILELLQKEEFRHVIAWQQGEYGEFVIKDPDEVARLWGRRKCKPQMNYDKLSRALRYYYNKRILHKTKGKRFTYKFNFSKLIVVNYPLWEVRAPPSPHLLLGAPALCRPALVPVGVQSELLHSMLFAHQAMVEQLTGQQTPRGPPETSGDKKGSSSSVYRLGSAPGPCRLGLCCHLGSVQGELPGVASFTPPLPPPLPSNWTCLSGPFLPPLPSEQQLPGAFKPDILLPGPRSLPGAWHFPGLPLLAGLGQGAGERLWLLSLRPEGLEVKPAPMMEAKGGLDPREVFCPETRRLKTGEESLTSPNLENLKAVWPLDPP
Summary of the method: as §1

ETS2 = biological target: T3, ETS2 (Homo sapiens, UniProt P15036 1-469)
T3 sequence: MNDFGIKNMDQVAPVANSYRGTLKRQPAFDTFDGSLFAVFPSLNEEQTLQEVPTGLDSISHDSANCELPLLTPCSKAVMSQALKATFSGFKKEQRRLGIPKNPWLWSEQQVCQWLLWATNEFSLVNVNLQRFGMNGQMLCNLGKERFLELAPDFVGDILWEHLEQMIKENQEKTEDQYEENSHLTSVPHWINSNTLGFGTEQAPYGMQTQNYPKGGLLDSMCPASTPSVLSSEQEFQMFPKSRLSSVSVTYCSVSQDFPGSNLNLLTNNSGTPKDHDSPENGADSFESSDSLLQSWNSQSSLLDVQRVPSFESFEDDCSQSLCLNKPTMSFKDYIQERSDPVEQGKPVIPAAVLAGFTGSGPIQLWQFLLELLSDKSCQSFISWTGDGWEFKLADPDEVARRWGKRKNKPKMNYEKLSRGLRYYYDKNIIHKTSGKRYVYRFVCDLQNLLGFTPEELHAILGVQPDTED
Summary of the method: as §1

SPDEF = biological target: T4, SPDEF (Homo sapiens, UniProt O95238 1-335)
T4 sequence: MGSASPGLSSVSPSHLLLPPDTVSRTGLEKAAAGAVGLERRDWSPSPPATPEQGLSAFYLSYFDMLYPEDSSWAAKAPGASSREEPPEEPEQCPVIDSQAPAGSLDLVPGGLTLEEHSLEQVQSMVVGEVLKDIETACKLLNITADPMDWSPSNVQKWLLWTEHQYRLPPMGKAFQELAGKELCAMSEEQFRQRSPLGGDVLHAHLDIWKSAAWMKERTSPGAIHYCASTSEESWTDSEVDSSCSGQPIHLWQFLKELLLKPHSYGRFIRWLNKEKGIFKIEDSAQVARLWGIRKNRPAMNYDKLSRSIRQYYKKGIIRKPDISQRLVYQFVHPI
Summary of the method: as §1

ETV7 = biological target: T5, ETV7 (Homo sapiens, UniProt Q9Y603 1-341)
T5 sequence: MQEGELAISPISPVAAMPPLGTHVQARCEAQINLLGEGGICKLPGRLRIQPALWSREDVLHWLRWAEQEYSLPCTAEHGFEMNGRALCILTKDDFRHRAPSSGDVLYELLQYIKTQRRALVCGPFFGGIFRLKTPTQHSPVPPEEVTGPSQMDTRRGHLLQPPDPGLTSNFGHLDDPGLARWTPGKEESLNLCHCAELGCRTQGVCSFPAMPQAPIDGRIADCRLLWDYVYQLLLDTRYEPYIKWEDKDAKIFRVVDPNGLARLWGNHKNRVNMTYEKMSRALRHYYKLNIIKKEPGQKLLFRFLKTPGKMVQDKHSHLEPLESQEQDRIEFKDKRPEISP
Summary of the method: as §1

ELF5 = biological target: T6, ELF5 (Homo sapiens, UniProt Q9UKW6-2 1-255)
T6 sequence: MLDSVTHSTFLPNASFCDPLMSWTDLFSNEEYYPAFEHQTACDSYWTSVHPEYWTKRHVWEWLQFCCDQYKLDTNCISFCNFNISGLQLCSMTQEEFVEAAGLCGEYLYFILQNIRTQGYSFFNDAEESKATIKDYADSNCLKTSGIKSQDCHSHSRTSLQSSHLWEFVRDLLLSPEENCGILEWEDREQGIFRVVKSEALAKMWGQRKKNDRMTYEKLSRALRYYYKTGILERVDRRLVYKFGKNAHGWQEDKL
Summary of the method: as §1

ETV3 = biological target: T7, ETV3 (Homo sapiens, UniProt P41162-2 1-143)
T7 sequence: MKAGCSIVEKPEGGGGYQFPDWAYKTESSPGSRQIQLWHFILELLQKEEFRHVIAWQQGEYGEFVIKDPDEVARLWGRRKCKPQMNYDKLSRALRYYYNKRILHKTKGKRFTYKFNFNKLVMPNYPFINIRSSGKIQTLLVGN
Summary of the method: as §1

ETV6 = ETV6 (Homo sapiens, UniProt P41212 1-452)
Chain of ETV6 (P41212 whole entry): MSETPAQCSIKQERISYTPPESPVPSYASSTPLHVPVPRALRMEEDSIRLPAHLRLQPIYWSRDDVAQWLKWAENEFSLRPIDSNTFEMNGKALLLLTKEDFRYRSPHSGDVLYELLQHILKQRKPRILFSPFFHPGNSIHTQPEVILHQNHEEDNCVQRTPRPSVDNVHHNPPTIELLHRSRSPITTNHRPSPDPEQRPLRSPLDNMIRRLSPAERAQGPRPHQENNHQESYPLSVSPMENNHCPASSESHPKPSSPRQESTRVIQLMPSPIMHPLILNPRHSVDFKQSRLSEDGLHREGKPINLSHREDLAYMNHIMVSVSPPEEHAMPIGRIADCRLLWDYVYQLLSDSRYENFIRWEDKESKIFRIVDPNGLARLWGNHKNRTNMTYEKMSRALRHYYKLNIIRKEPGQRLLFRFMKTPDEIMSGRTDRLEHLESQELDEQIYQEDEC
Summary of the method: as §1

Question: Which binding signal (ERF) does the source give for GATCTT here?
Answer: 1.15 fold enrichment (6-mer frequency, TF over GST control)

Question: And the binding signal (ETV3L)?
Answer: 1.15 fold enrichment (6-mer frequency, TF over GST control)

Question: What about the binding signal (ETS2) of the same sequence?
Answer: 1.15 fold enrichment (6-mer frequency, TF over GST control)

Question: What about the binding signal (SPDEF) of the same sequence?
Answer: 1.42 fold enrichment (6-mer frequency, TF over GST control)

Question: And the binding signal (ETV7)?
Answer: 1.28 fold enrichment (6-mer frequency, TF over GST control)

Question: And the binding signal (ELF5)?
Answer: 1.29 fold enrichment (6-mer frequency, TF over GST control)

Question: And the binding signal (ETV3)?
Answer: 1.24 fold enrichment (6-mer frequency, TF over GST control)

Question: What about the binding signal (ETV6) of the same sequence?
Answer: 1.14 fold enrichment (6-mer frequency, TF over GST control)

Question: With CTATTT as the sequence, how does the binding signal (ERF) read?
Answer: 1.63 fold enrichment (6-mer frequency, TF over GST control)

Question: And the binding signal (ETV3L)?
Answer: 1.82 fold enrichment (6-mer frequency, TF over GST control)

Question: And the binding signal (ETS2)?
Answer: 1.71 fold enrichment (6-mer frequency, TF over GST control)

Question: What about the binding signal (SPDEF) of the same sequence?
Answer: 1.57 fold enrichment (6-mer frequency, TF over GST control)

Question: What about the binding signal (ETV7) of the same sequence?
Answer: 1.66 fold enrichment (6-mer frequency, TF over GST control)

Question: And the binding signal (ELF5)?
Answer: 1.72 fold enrichment (6-mer frequency, TF over GST control)

Question: And the binding signal (ETV3)?
Answer: 1.63 fold enrichment (6-mer frequency, TF over GST control)

Question: What about the binding signal (ETV6) of the same sequence?
Answer: 1.9 fold enrichment (6-mer frequency, TF over GST control)

Question: With TAAGTA as the sequence, how does the binding signal (ERF) read?
Answer: 1.24 fold enrichment (6-mer frequency, TF over GST control)

Question: What about the binding signal (ETV3L) of the same sequence?
Answer: 1.22 fold enrichment (6-mer frequency, TF over GST control)

Question: And the binding signal (ETS2)?
Answer: 1.2 fold enrichment (6-mer frequency, TF over GST control)

Question: And the binding signal (SPDEF)?
Answer: 1.21 fold enrichment (6-mer frequency, TF over GST control)

Question: And the binding signal (ETV7)?
Answer: 1.13 fold enrichment (6-mer frequency, TF over GST control)

Question: And the binding signal (ELF5)?
Answer: 1.25 fold enrichment (6-mer frequency, TF over GST control)

Question: What about the binding signal (ETV3) of the same sequence?
Answer: 1.23 fold enrichment (6-mer frequency, TF over GST control)

Question: And the binding signal (ETV6)?
Answer: 1.28 fold enrichment (6-mer frequency, TF over GST control)

Question: CCTATC was tested. Which binding signal (ERF) did it give?
Answer: 1.17 fold enrichment (6-mer frequency, TF over GST control)

Question: And the binding signal (ETV3L)?
Answer: 1.22 fold enrichment (6-mer frequency, TF over GST control)

Question: And the binding signal (ETS2)?
Answer: 1.2 fold enrichment (6-mer frequency, TF over GST control)

Question: And the binding signal (SPDEF)?
Answer: 1.29 fold enrichment (6-mer frequency, TF over GST control)

Question: And the binding signal (ETV7)?
Answer: 1.3 fold enrichment (6-mer frequency, TF over GST control)

Question: And the binding signal (ELF5)?
Answer: 1.12 fold enrichment (6-mer frequency, TF over GST control)

Question: And the binding signal (ETV3)?
Answer: 1.2 fold enrichment (6-mer frequency, TF over GST control)

Question: And the binding signal (ETV6)?
Answer: 1.12 fold enrichment (6-mer frequency, TF over GST control)

Question: With AAATAC as the sequence, how does the binding signal (ERF) read?
Answer: 1.48 fold enrichment (6-mer frequency, TF over GST control)

Question: And the binding signal (ETV3L)?
Answer: 1.35 fold enrichment (6-mer frequency, TF over GST control)

Question: What about the binding signal (ETS2) of the same sequence?
Answer: 1.39 fold enrichment (6-mer frequency, TF over GST control)

Question: And the binding signal (SPDEF)?
Answer: 1.41 fold enrichment (6-mer frequency, TF over GST control)

Question: And the binding signal (ETV7)?
Answer: 1.5 fold enrichment (6-mer frequency, TF over GST control)

Question: What about the binding signal (ELF5) of the same sequence?
Answer: 1.52 fold enrichment (6-mer frequency, TF over GST control)

Question: What about the binding signal (ETV3) of the same sequence?
Answer: 1.39 fold enrichment (6-mer frequency, TF over GST control)

Question: What about the binding signal (ETV6) of the same sequence?
Answer: 1.49 fold enrichment (6-mer frequency, TF over GST control)

Question: Which binding signal (ERF) does the source give for TAGATG here?
Answer: 1.54 fold enrichment (6-mer frequency, TF over GST control)

Question: And the binding signal (ETV3L)?
Answer: 1.36 fold enrichment (6-mer frequency, TF over GST control)

Question: And the binding signal (ETS2)?
Answer: 1.3 fold enrichment (6-mer frequency, TF over GST control)

Question: And the binding signal (SPDEF)?
Answer: 1.35 fold enrichment (6-mer frequency, TF over GST control)

Question: What about the binding signal (ETV7) of the same sequence?
Answer: 1.33 fold enrichment (6-mer frequency, TF over GST control)

Question: What about the binding signal (ELF5) of the same sequence?
Answer: 1.27 fold enrichment (6-mer frequency, TF over GST control)

Question: What about the binding signal (ETV3) of the same sequence?
Answer: 1.22 fold enrichment (6-mer frequency, TF over GST control)

Question: What about the binding signal (ETV6) of the same sequence?
Answer: 1.24 fold enrichment (6-mer frequency, TF over GST control)

Question: For AATGTC, which binding signal (ERF) is on record?
Answer: 1.17 fold enrichment (6-mer frequency, TF over GST control)

Question: And the binding signal (ETV3L)?
Answer: 1.22 fold enrichment (6-mer frequency, TF over GST control)

Question: And the binding signal (ETS2)?
Answer: 1.27 fold enrichment (6-mer frequency, TF over GST control)

Question: What about the binding signal (SPDEF) of the same sequence?
Answer: 1.36 fold enrichment (6-mer frequency, TF over GST control)

Question: And the binding signal (ETV7)?
Answer: 1.23 fold enrichment (6-mer frequency, TF over GST control)

Question: What about the binding signal (ELF5) of the same sequence?
Answer: 1.38 fold enrichment (6-mer frequency, TF over GST control)

Question: What about the binding signal (ETV3) of the same sequence?
Answer: 1.23 fold enrichment (6-mer frequency, TF over GST control)

Question: And the binding signal (ETV6)?
Answer: 1.21 fold enrichment (6-mer frequency, TF over GST control)
